What all share (type): functional
The subject of assay [1] is Plasmodium falciparum. Put plainly: GSK_TCMDC: Inhibition of Plasmodium falciparum 3D7 in whole red blood cells, using parasite LDH activity as an index of growth. Test compounds present at 2uM.
The subject of assay [2] is Plasmodium falciparum. Put plainly: GSK_TCMDC: Inhibition of Plasmodium falciparum Dd2 in whole red blood cells, using parasite LDH activity as an index of growth. Test compounds present at 2uM.
Another assay has as its system HepG2. The assay can be described thus: GSK_TCMDC: Percent inhibition of human HepG2 cell line. Test compounds present at 10uM.

SMILES strings stand for the structures. “And” between values parts separate entries of the source, which are not always exact repeats. Equal values may be shown once.

From ChEMBL document CHEMBL1157539, “Thousands of chemical starting points for antimalarial lead identification” (Nature, 2010) come the findings set out here.

For orientation: Inhibition means how much of the control response was suppressed. Read a high Inhibition as a response far below the control.

As for `CN1N=C2c3ccccc3CCC2C1c1ccc(C#N)cc1` (stereo not given), the Inhibition was determined as 95% in the assay with Plasmodium falciparum [1], 85% with Plasmodium falciparum [2] and 0% in the assay with HepG2.

For `Cc1cc(N[C@@H](CC(C)C)C(=O)Nc2ccccc2)nc(Nc2ccccc2)n1.O=C(O)C(F)(F)F`, the Inhibition in the assay with Plasmodium falciparum [1] is given as 99%; in the assay with Plasmodium falciparum [2], 93%; in the assay on HepG2, 0%.

In the case of `O=C(Nc1cccc(CN2CCCN(CC3CC3)CC2)c1)c1ccc(-c2ccccc2)cc1.O=C(O)C(F)(F)F`, the Inhibition in the assay on Plasmodium falciparum [1] stood at 96%; in the assay on Plasmodium falciparum [2], 5%; in the assay on HepG2, 15%.

As for `CCCC/C=C(\Cl)c1ccc(O)c2c1C[C@H]1C[C@H]3[C@H](N(C)C)C(O)=C(C(N)=O)C(=O)[C@@]3(O)C(O)=C1C2=O.Cl`, the Inhibition with Plasmodium falciparum [1] came to 90%; with Plasmodium falciparum [2] it was 98%; in the assay with HepG2, 16%.

As to `CC(C)(CNC(=O)[C@@H]1CCCN(Cc2ccc(Cl)cc2)C1)c1nc(-c2ccc(Cl)c(O)c2)c(-c2ccncc2)[nH]1.Cl`, the Inhibition stood at 97% with Plasmodium falciparum [1], 37% with Plasmodium falciparum [2] and 66% with HepG2.

`CN(C)CCCc1cc2c(cc1Cl)CCN2C(=O)Nc1ccc(-c2ccncc2)c2ccccc12`: the Inhibition was found to be 94% with Plasmodium falciparum [1], 0% in the assay on Plasmodium falciparum [2] and 4% in the assay with HepG2.

Consider `O=c1ccc2ccc(F)cc2n1CCN1CCC(NCc2ccc(-c3ccccn3)s2)CC1`, for which the Inhibition is on record as 98% in the assay with Plasmodium falciparum [1], 30% in the assay with Plasmodium falciparum [2] and 0% with HepG2.

For `O=C(Nc1cccc(OC2CCN(Cc3ccc(F)cc3)CC2)c1)c1ccc(C(F)(F)F)cc1.O=C(O)C(F)(F)F`, the values for the Inhibition with Plasmodium falciparum [1], in the assay on Plasmodium falciparum [2] and in the assay with HepG2 were 94%, 6% and 28%, respectively.

Turning to `O=C(Nc1ccc(-c2nc3ccccc3[nH]2)cc1)c1cccc([N+](=O)[O-])c1`, the Inhibition in the assay with Plasmodium falciparum [1] was 100%; with Plasmodium falciparum [2], 56%; with HepG2, 45%.

For `CCc1nc(N)nc(N)c1-c1ccc(Cl)cc1` [PYRIMETHAMINE], the Inhibition in the assay with Plasmodium falciparum [1] was 94% and 93%; in the assay on Plasmodium falciparum [2], 0%; with HepG2, 71% and 66%.

Regarding `COCC(=O)Nc1nc2ccccc2[nH]1`, the Inhibition with Plasmodium falciparum [1] amounted to 98%; in the assay with Plasmodium falciparum [2], 1%; with HepG2, 0%.

With `Cc1ccccc1C1CCN(C2CCC(NC(=O)/C=C/c3ccc(F)c(F)c3)CC2)CC1` (stereo not given), the Inhibition was found to be 93% in the assay with Plasmodium falciparum [1], 7% with Plasmodium falciparum [2] and 34% with HepG2.

For the compound `Cc1ccccc1Cn1c(CN2CCC(C(=O)NC3CC3)CC2)cc2ccccc21`, the Inhibition was 97% in the assay with Plasmodium falciparum [1], 96% with Plasmodium falciparum [2] and 7% in the assay on HepG2.

Regarding `Br.CC1(C)NC(N)=NC(=N)N1OCCSc1ccc(Cl)c(Cl)c1`, the results for the Inhibition in the assay with Plasmodium falciparum [1], with Plasmodium falciparum [2] and in the assay with HepG2 were 96%, 95% and 65%, respectively.

Take `C=CCc1cccc(CN2CCC(c3cc(O)nc(-c4ccccn4)n3)CC2)c1O`: the Inhibition with Plasmodium falciparum [1] was determined as 91%; in the assay on Plasmodium falciparum [2], 75%; with HepG2, 46%.

In the case of `Cc1ccc(CNC(=O)[C@H](Cc2ccccc2)Nc2cc(C)nc(Nc3ccccc3)n2)cc1.O=C(O)C(F)(F)F`, the results for the Inhibition in the assay on Plasmodium falciparum [1], in the assay on Plasmodium falciparum [2] and in the assay with HepG2 were 100%, 91% and 16%, respectively.

Regarding `FC(F)(F)c1ccc2[nH]c(-c3ccc(-c4ccc(CNCc5cnn(-c6ccccc6)n5)cc4)cc3)nc2c1.O=C(O)C(F)(F)F`, the Inhibition with Plasmodium falciparum [1] is 100%; with Plasmodium falciparum [2], 76%; in the assay on HepG2, 35%.

As to `CC(C)(C)c1ccc(CN2CCC(NC(=O)c3ccc(-c4cccc(Cl)c4)s3)CC2)cc1.O=C(O)C(F)(F)F`, the Inhibition with Plasmodium falciparum [1] is on record as 99%; in the assay on Plasmodium falciparum [2], 47%; in the assay on HepG2 it was 36%.

Consider `CCCc1cnc2nc(N)nc(N)c2c1C`, for which the Inhibition was found to be 93% with Plasmodium falciparum [1], 3% in the assay on Plasmodium falciparum [2] and 68% in the assay on HepG2.

On to `COc1ccc(Nc2nccc(NCC(O)c3ccc(C(F)(F)F)cc3)n2)cc1` (stereo not given), for which the Inhibition is listed as 98% in the assay on Plasmodium falciparum [1], 54% in the assay on Plasmodium falciparum [2] and 6% with HepG2.

On to `O=C(O)C(F)(F)F.O=S(=O)(NCCN1CCCC1)c1ccc(-c2cccc(CNC3Cc4ccccc4C3)c2)cc1F`, for which the Inhibition in the assay on Plasmodium falciparum [1] is reported as 98%; in the assay on Plasmodium falciparum [2], 62%; with HepG2, 41%.

For `CCCCN1CCN(CCCCNc2c3ccccc3nc3ccccc23)CC1.Cl`, the Inhibition in the assay with Plasmodium falciparum [1] was 100%; in the assay on Plasmodium falciparum [2] it was 5%; in the assay on HepG2, 27%.

In the case of `CCOC(=O)C1=C(C)NC2=C(C(=O)CC(C)(C)C2)C1c1ccc(Cl)cc1` (stereo not given), the results for the Inhibition in the assay with Plasmodium falciparum [1], in the assay on Plasmodium falciparum [2] and with HepG2 were 96%, 84% and 4%, respectively.

Consider `COc1cc(Cc2cnc(N)nc2N)cc(OCCCCc2nnn[nH]2)c1OC`, for which the figures for the Inhibition in the assay on Plasmodium falciparum [1], in the assay on Plasmodium falciparum [2] and in the assay on HepG2 were 97%, 0% and 7%, respectively.

`CN1CCCC1CCNCc1cccc(-c2cnc(N3CCCC(C)(C)C3)nc2)c1` (stereo not given): the Inhibition in the assay on Plasmodium falciparum [1] amounted to 98%; in the assay on Plasmodium falciparum [2], 95%; in the assay on HepG2, 99%.

As for `O=C(/C=C/c1ccc(Cl)c(Cl)c1)NCCCCCN1CCC(NC(=O)Nc2ccc(F)cc2F)CC1`, the Inhibition was determined as 100% in the assay on Plasmodium falciparum [1], 23% in the assay on Plasmodium falciparum [2] and 14% in the assay on HepG2.

Take `Br.CCc1c(CCNCCCCCCNCCc2ccc([N+](=O)[O-])cc2)ccc(O)c1O`: the Inhibition in the assay with Plasmodium falciparum [1] is 94%; in the assay with Plasmodium falciparum [2], 23%; with HepG2, 5%.

With `COc1cccc(CNC[C@@H](O)[C@H](Cc2ccccc2)NC(=O)c2cc(N3CCCC3=O)c3[nH]cc(C(C)C)c3c2)c1`, the Inhibition in the assay with Plasmodium falciparum [1] came out at 96%; in the assay with Plasmodium falciparum [2], 98%; in the assay with HepG2 it was 5%.

Turning to `Fc1cccc(COc2ccc(Nc3ncnc4sc(C#Cc5ncc[nH]5)cc34)cc2Cl)c1`, the Inhibition in the assay on Plasmodium falciparum [1] was 100%; in the assay with Plasmodium falciparum [2], 95%; with HepG2, 55%.

Take `CC(=O)Nc1ccc(C(=O)Nc2ccc(-c3cccc(-c4nc5cccc(C)c5[nH]4)c3)cc2)cn1`: the results for the Inhibition in the assay on Plasmodium falciparum [1], with Plasmodium falciparum [2] and in the assay on HepG2 were 99%, 74% and 36%, respectively.
